# FLuc modulator: qHTS profiling assay for firefly luciferase inhibitor/activator using purifed enzyme and Km concentrations of substrates (counterscreen for miR-21 project); 360,000 compounds, 6.9% hits; purified FLuc, Km substrates, luminescence inhibition; Potency, µM (top dose mostly 57.5 µM), for inactives: at the top dose activity change, negative = inhibition, usual class: inhibitors; Luciferin 4-monooxygenase (Photinus pyralis), P08659;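 also: plate controls were vehicle for no effect and reference inhibitor for full effect; nearly all actives have a fitted effect of over 55% in size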
# Target sequence (P08659 whole entry, looked up): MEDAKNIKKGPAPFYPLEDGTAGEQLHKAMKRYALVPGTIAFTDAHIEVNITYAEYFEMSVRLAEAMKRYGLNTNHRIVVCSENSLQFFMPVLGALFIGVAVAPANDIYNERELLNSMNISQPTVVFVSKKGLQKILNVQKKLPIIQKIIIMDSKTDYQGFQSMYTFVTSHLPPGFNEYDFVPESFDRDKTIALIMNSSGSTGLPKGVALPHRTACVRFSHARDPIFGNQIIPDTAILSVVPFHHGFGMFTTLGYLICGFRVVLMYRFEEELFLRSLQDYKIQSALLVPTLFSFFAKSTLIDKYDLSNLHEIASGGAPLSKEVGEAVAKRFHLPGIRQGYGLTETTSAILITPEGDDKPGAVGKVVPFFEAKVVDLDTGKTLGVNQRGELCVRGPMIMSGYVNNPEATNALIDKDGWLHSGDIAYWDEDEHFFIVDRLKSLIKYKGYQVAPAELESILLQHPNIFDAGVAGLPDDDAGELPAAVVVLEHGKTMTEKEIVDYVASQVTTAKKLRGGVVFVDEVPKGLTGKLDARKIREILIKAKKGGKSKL
#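 Purified P. pyralis luciferase (10nM final) with 10uM D-luciferin and 10uM ATP (Km levels) in 50mM Tris acetate pH 7.5, 10mM Mg acetate, 0.01% Tween-20, 0.05% BSA; qHTS 6-point titration, ~60 µM downward; luminescence read.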
# SMN2 splice up: qHTS Assay for Enhancers of SMN2 Splice Variant Expression; 210,000 compounds, 2.8% hits; Potency, µM (top dose mostly 46.1 µM), inactives show at the highest dose activity change, positive = activation, most hits filed as activators; HEK293 SMN2-luciferase splicing reporter, luminescence, 30-36 h; also: % of control where 0% means no effect; nearly all actives have a fitted effect of over 55% in size
#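 qHTS luciferase splicing reporter: luminescence rises when SMN2 exon 7 is included in transfected HEK293 cells. Compound exposure lasted 30-36 h at 37C, with 4.5 mM final sodium butyrate as control, followed by a ONE-Glo read.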
# ELG1 genotoxic: qHTS screen for small molecules that induce genotoxicity in human embryonic kidney (HEK293T) cells expressing luciferase-tagged ELG1; HEK293T ELG1-luciferase reporter, luminescence, 16 h; Potency, µM (titrated, usually from 46 µM), inactives show at the top dose activity change, positive = activation, most hits filed as activators; 330,000 compounds, 1.3% hits; also: % of control where 0% means no effect; nearly all actives have a fitted effect of over 60% in size
#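 Genotoxicity was scored as increased ELG1-luciferase reporter signal, measured by ONE-Glo luminescence (30 min, room temperature). Compound or vehicle exposure of the HEK293T reporter cells lasted 16 hr at 37°C.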
# Rab9 prom act: qHTS Assay for Rab9 Promoter Activators; Potency, µM (titrated, usually from 9.22 µM), without a hit: top-dose activation, negative = inhibition, actives largely listed as activators; Huh7 Rab9 promoter-luciferase reporter, luminescence, 24 h; 320,000 compounds, 2.8% hits; also: % of control where 0% means no effect; nearly all actives have a fitted effect of over 60% in size
#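 Huh7 cells stably carrying a Rab9 promoter-luciferase reporter, 1500 cells per well in OP-MEM I with 10% FBS, treated with compound 24 hours at 37C. Luciferase activity read by luminescence after 10 minutes with Amplite reagent.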
# NPC1 promoter act: qHTS Assay for NPC1 Promoter Activators. Huh7 NPC1 promoter luciferase reporter, 24 h. Potency, µM (doses to about 9.22 µM), inactives show at the top dose activation, usual class: activators. 320,000 compounds, 2.4% hits. AID 485313, 2010; also: % of control where 0% means no effect; nearly all actives have a fitted effect of over 60% in size
#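 Luminescence from an NPC1 promoter-driven luciferase reporter in stably transfected Huh7 cells was measured after 24 h compound treatment at 37 °C, followed by 10 min ambient incubation with luciferase detection reagent.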
# * marks the source's active call; other numbers are inactive results; ? = inconclusive; . = not tested or not shown. This is a sample that favours compounds with a hit; in the whole collection about 7.5% have one here. Calls follow the shape of the dose curve; as a rule, active = well fitted curve in the direction sought with a large enough effect; inconclusive = small, poorly fitted or top-dose-only effect, or another doubt; inactive = no such curve, though single readings can be large; an effect the other way counts as inactive or inconclusive. Potency is read from the fitted curve at half-maximal effect.
SMILES,FLuc modulator,SMN2 splice up,ELG1 genotoxic,Rab9 prom act,NPC1 promoter act
CCC(C)c1ccc(NC(=O)NCc2cccnc2)cc1 (configuration not stated),-13%,.,-2%,11%,9%
Cc1cccc(/C(N)=N/OC(=O)C23CC4CC(CC(C4)C2)C3)c1,4.3µM*,-30%,?,?,19%
CCOC(=O)N1CCN(C(=O)c2ccc(NS(=O)(=O)c3ccc(C)cc3)cc2)CC1,-1%,.,-3%,-3%,-5%
COc1c(C)cccc1C(=O)Nc1ccc(CN2CCOCC2)cc1,17µM*,16µM*,?,2.5µM*,3.2µM*
Cc1cc(C)cc(NC(=O)NC(C)C2CCCO2)c1 (configuration not stated),?,.,0%,-1%,-1%
CSCCC(=O)Nc1nc(-c2ccccn2)cs1,?,5%,-6%,2%,1%
O=C(NNc1nc2cc3c(cc2s1)OCCO3)c1ccc(F)cc1,?,24%,6%,27%,17%
Cc1cc(C)nc(Nc2n[nH]c(-c3ccccc3C)n2)n1,9.5µM*,11µM*,21µM*,1.8µM*,2µM*
Cc1nc(CN(C)C(=O)c2cc(COc3c(F)cccc3F)on2)cs1,-11%,.,1%,-4%,0%
CC(=O)Nc1cccc(NC(=O)Nc2cccc(F)c2)c1,9.5µM*,.,9%,3%,5%
CCCNS(=O)(=O)c1ccc(OCC(=O)NCc2ccco2)cc1,-2%,-1%,-1%,-5%,-4%
O=C(c1cc(-c2ccccc2)nc2ccccc12)N1CCN(c2ccccc2O)CC1,11µM*,.,-22%,24%,11%
Cc1ccccc1C(=O)Nc1cccc(C(=O)N/N=C/c2cc(Cl)cc([N+](=O)[O-])c2O)c1,21µM*,.,14%,1%,1%
O=C(O)/C=C\C(=O)Nc1ccc(N2CCN(c3ccc(Cl)cc3)CC2)cc1,15µM*,.,-1%,-14%,-7%
Cc1ccc(Cn2cccc(NC(=O)NC3CCCCC3)c2=O)cc1,17µM*,-50%,-5%,-4%,1%
CCCOc1ccc(N2C(=O)CC(NCC#N)C2=O)cc1 (configuration not stated),-1%,.,2%,-1%,-3%
CCC1COCCS(=O)(=O)N1Cc1cccc(C(F)(F)F)c1 (configuration not stated),2%,.,-1%,6%,-3%
CC[n+]1cccc(-c2nc3ccccc3s2)c1,27µM*,-20%,4%,-1%,1%
O=C(Nc1ccc(N2CCCC2)cc1)c1ccc(Br)o1,11µM*,?,?,0.35µM*,0.5µM*
Cc1cccc(C(=O)Nc2ccc(OCc3cc(=O)n4c5c(sc4n3)CCCC5)cc2)c1,-3%,-2%,.,.,.
COc1ccnc(Oc2ccccc2)c1C(N)=O,-1%,.,3%,6%,9%
S=c1[nH]nc(CSCCOc2ccc(Cl)cc2Cl)o1,21µM*,.,5%,2%,14%
O=C(c1cnccn1)N1CCC2(CCN(Cc3nccs3)CC2)CC1,.,4%,.,.,.
CC(=O)Nc1ccc(NC(=O)c2c(C)nn(Cc3ccccc3)c2Cl)cc1,-6%,.,16%,-1%,-3%
S=c1[nH]nc(-c2cc3c(s2)-c2ccccc2CC3)o1,17µM*,14µM*,?,?,26%
SMILES,FLuc modulator,SMN2 splice up,ELG1 genotoxic,Rab9 prom act,NPC1 promoter act
CN(C)c1ccc(C(=S)NC2CCCCC2)cc1,4.8µM*,11µM*,18µM*,2.8µM*,3.2µM*
N#Cc1ccccc1OCC(=O)Nc1cccc(S(=O)(=O)N2CCCCCC2)c1,-14%,.,0%,-7%,-2%
CC(C)(C)c1ccc(-c2nc(C#N)c(NCc3ccncc3)o2)cc1,6µM*,.,?,?,16%
C/C(=N/NC(=O)c1ccco1)c1cccc(NC(=O)c2ccc(C)s2)c1,4.8µM*,?,13%,27%,23%
COc1ccc(S(=O)(=O)N2CCC(C(=O)Nc3nccs3)CC2)cc1,12µM*,.,?,?,2.8µM*
Cc1cccc(-c2nnc3n2N=C(c2ccccc2)CS3)c1,0%,11%,0%,1%,-5%
O=C(COC(=O)c1ccccc1N1C(=O)C2C3CCC(C3)C2C1=O)c1ccccc1 (configuration not stated),-12%,-5%,1%,-9%,-2%
COc1cc(/C=C2\C(=N)N3N=C(S(C)(=O)=O)SC3=NC2=O)ccc1OC(=O)c1cccs1,21µM*,.,0%,6%,3%
O=c1ccc2cc3c(-c4ccccc4)coc3cc2o1,19µM*,.,7%,3%,-1%
COc1ccccc1NC(=O)Nc1nnc(C(C)C)s1,17µM*,22µM*,?,?,?
CC(=O)Nc1ccc(S(=O)(=O)Nc2cc3c(cc2C(C)=O)OCO3)cc1,-1%,.,-2%,0%,2%
O=C1c2ccccc2C(=O)N1Cc1ccco1,0%,22%,0%,-14%,-2%
CCOC(=O)CCc1c(C)c2ccc(OCc3cc([N+](=O)[O-])ccc3OC)cc2oc1=O,2%,-17%,0%,-16%,-6%
CC(C)C(=O)N1CCN(c2ccc(NC(=O)c3cccs3)cc2)CC1,-10%,16%,1%,-2%,-3%
CCN(CC)S(=O)(=O)c1ccc(Cl)c(NC(=O)COC(=O)C2CCCCC2)c1,0%,.,2%,-3%,-1%
CC(=O)Oc1ccc(C(=O)Nc2ccccc2NC(=O)c2ccc(OC(C)=O)cc2)cc1,-1%,.,-3%,-6%,1%
O=C(Nc1nnc(SCC(=O)N2CCCc3ccccc32)s1)c1ccc2ccccc2c1,1.2µM*,11µM*,?,2.8µM*,?
COc1ccc(/C=N/Nc2nc(-c3ccc(C)cc3)c(NC(C)=O)s2)cc1OC,3µM*,.,?,-3%,-2%
Cc1c(C(=O)/C=C/c2cccs2)oc2ccc(F)cc12,0.67µM*,-14%,?,4µM*,4µM*
O=C(CSc1nc2[nH]ncc2c(=O)n1-c1ccccc1Br)NCc1ccccc1Cl,0%,5%,-2%,-4%,-8%
CCN1CCN(Cc2ccc(NC(=O)Nc3ccc(SC)cc3)cc2)CC1,17µM*,?,?,?,29%
CCOC(=O)C1CCCN(C(=O)c2cc(COc3ccc(C)nc3)on2)C1 (configuration not stated),?,.,-2%,17%,16%
O=C(COC(=O)c1ccc(-c2cnc3ccccc3n2)cc1)c1ccccc1,-9%,8%,2%,?,24%
O=C(N/N=C/c1cccnc1)c1cc(-c2ccccc2)nc2ccccc12,11µM*,.,-3%,-2%,0%
Cc1ccnc(NS(=O)(=O)c2ccc(NC(=O)c3nc(SC(C)C)ncc3Cl)cc2)n1,?,-3%,.,.,.
N#CC1=C(N)OC2=C(C(=O)CCC2)C1c1ccncc1 (configuration not stated),8%,9%,0%,-3%,1%
O=C(/C=C\Nc1cccc(F)c1)c1ccc2c(c1)OCO2,0.12µM*,.,0.15µM*,?,0.32µM*

# High-throughput results (PubChem)
